# Laboratory results as given in the supplement of paper PMC5662767.
# Structures can show the parent of a compound that is named as a salt.
# Tested on: Drosophila S2 cl14 SmoIP sensor cells
# Test: normalized SmoIP GFP fluorescence (untreated unstimulated = 0%, untreated Hh-stimulated = 100%); higher = more Smo activation sensor fluorescence
# Settings: stimulation: mock conditioned medium (-Hh); compound concentration: 2 uM; 24 h
# 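Also: flow cytometry read-out as median GFP intensity of gated cells, compounds added 30 min before Hh-conditioned or mock medium, mock-treated cells serving as unstimulated baseline.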
row,Structure (SMILES),normalized SmoIP GFP fluorescence
1,c1cn2cc(-c3ccc4cn[nH]c4c3)nc(Nc3ccc(N4CCOCC4)cc3)c2n1,2.97%
2,N#CC(=C(/N)Sc1ccccc1N)/C(C#N)=C(/N)Sc1ccccc1N,23.1%
3,Cc1ccc(-n2nc(C(C)(C)C)cc2NC(=O)Nc2ccc(OCCN3CCOCC3)c3ccccc23)cc1 [BIRB-796-(Doramapimod)],72.2%
4,COc1cc2/c(=N/c3ccc(Br)cc3F)nc[nH]c2cc1OCC1CCN(C)CC1 [Vandetanib],60.9%
5,O=C(NOC[C@H](O)CO)c1ccc(F)c(F)c1Nc1ccc(I)cc1F,77.1%
6,C[C@]12CC[C@@H]3c4ccc(O)cc4CC[C@H]3[C@@H]1CCC2=O [Estrone],5.12%
7,COc1ccccc1N1CCN(CC(O)COc2cccc3ccccc23)CC1 (configuration not stated) [Naftopidil-Dihydrochloride],-1.88%
8,CC(C)CCNC(=O)C(CC(C)C)NC(=O)C1OC1C(=O)O (configuration not stated) [loxistatin-acid-e-64c],34.9%
9,CN(C)CCc1c[nH]c2ccc(Cn3cncn3)cc12 [Rizatriptan-Benzoate(Maxalt)],-0.265%
10,Nc1ncn([C@H]2C[C@H](O)[C@@H](CO)O2)c(=O)n1 [Decitabine],25.6%
11,COc1cc2c(Oc3ccc4[nH]c(C)cc4c3F)ncnc2cc1OCCCN1CCCC1 [Cediranib],52.4%
12,Cc1cn([C@H]2C=C[C@@H](CO)O2)c(=O)[nH]c1=O [Stavudine],-2.1%
13,COc1nc(C)cnc1NS(=O)(=O)c1cccnc1-c1ccc(-c2nnco2)cc1 [Zibotentan(ZD4054)],-1.13%
14,COc1cc2nccc(Oc3ccc(NC(=O)C4(C(=O)Nc5ccc(F)cc5)CC4)cc3)c2cc1OC,3.51%
15,NC(=S)N/N=C/c1ncccc1N [triapine],-3.71%
16,COc1ccc(-c2nc(N3CCOCC3)c3sc(CN(C)c4ncc(C(=O)NO)cn4)cc3n2)cn1 [cudc-907],82.3%
17,OC(CCN1CCCCC1)(c1ccccc1)C1CC2C=CC1C2 (configuration not stated) [Biperiden-hydrochloride],2.64%
18,O=C(/C=C/c1ccc(CN(CCO)CCc2c[nH]c3ccccc23)cc1)NO,79.7%
19,CCc1cc(Nc2nccc(-c3c(-c4ccc(OC)c(C(=O)Nc5c(F)cccc5F)c4)nc4ccccn34)n2)c(OC)cc1N1CCC(N2CCN(S(C)(=O)=O)CC2)CC1,25.3%

row,Structure (SMILES),normalized SmoIP GFP fluorescence
1,CC1=C(C(=O)Nc2cc3cn[nH]c3cc2F)C(c2ccc(C(F)(F)F)cc2)CC(=O)N1 (configuration not stated),-1.88%
2,C[C@H](NCc1ccc(OCc2cccc(F)c2)cc1)C(N)=O [Safinamide-mesilate],4.04%
3,CS(=O)(=O)c1ccc(C(=O)Nc2ccc(Cl)c(-c3ccccn3)c2)c(Cl)c1,36.8%
4,Oc1nc(-c2ccc(C(F)(F)F)cc2)nc2c1CSCC2,5.66%
5,CCOc1ccn(-c2ccc(F)cc2)c(=O)c1C(=O)Nc1ccc(Oc2ccnc(N)c2Cl)c(F)c1,-5.22%
6,C=CC(=O)Nc1cccc(Oc2nc(Nc3ccc(N4CCN(C)CC4)cc3)ncc2Cl)c1,11%
7,NC(=O)Nc1cc(-c2cccc(F)c2)sc1C(=O)N[C@H]1CCCNC1,45%
8,CCOc1cc(CC(=O)N[C@@H](CC(C)C)c2ccccc2N2CCCCC2)ccc1C(=O)O [Repaglinide],6.52%
9,CN1CCN(CCOc2cc(OC3CCOCC3)c3c(Nc4c(Cl)ccc5c4OCO5)ncnc3c2)CC1,10.4%
10,Clc1ccc(C2(c3ccc(-c4cn[nH]c4)cc3)CCNCC2)cc1,17.1%
11,COC(=O)N[C@H](C(=O)N[C@@H](Cc1ccccc1)[C@@H](O)CN(Cc1ccc(-c2ccccn2)cc1)NC(=O)[C@@H](NC(=O)OC)C(C)(C)C)C(C)(C)C [Atazanavir],-0.0496%
12,CCNC(=O)c1noc(-c2cc(C(C)C)c(O)cc2O)c1-c1ccc(CN2CCOCC2)cc1,32.9%
13,COc1cc2c(Nc3ccc(NC(=O)c4ccccc4)cc3)ncnc2cc1OCCCN1CCOCC1,6.52%
14,CCOC(=O)[C@H](CCc1ccccc1)N[C@H]1CCc2ccccc2N(CC(=O)O)C1=O [Benazepril-hydrochloride],1.35%
15,c1cnc2cc3c(cc2n1)[C@@H]1CNC[C@H]3C1 [Varenicline-tartrate],2.97%
16,COc1cc(Nc2ncc(F)c(Nc3ccc4c(n3)NC(=O)C(C)(C)O4)n2)cc(OC)c1OC [R406(free-base)],9.32%
17,C=CC(=O)Nc1cccc(Sc2nc(Nc3ccc(N4CCN(C)CC4)cc3)ncc2Cl)c1,36.2%
18,CCOC(=O)N1CCC(=C2c3ccc(Cl)cc3CCc3cccnc32)CC1 [Loratadine],11%
